# According to the OligoGym collection:
# Target: C1orf105
# Assay: pooled miR-30 sensor sort-seq; sequence = guide strand
# Conditions: shRNA
# Also: reference of the scale not given here.
row,Sequence,sensor-assay potency score (higher = more potent)
1,TTTGGGTTGATGAAGACTCATT,-1.17
2,TTGCCTATTGGTTCCTTTCTGG,0.0888
3,TACAATTCTCAAAGGATGCTTT,-0.234
4,TTTCATTTCTTGACATGTGGAG,0.0387
5,TTTTCATTTCTTGACATGTGGA,-0.589
6,TAGTGAATGTTTTCTGTTGGGA,0.127
7,AACATCTGGAACTTGAAACAAA,-0.678
8,TTCATTTCTTGACATGTGGAGC,-1.06
9,TTGACATGTGGAGCACAGCTGT,-0.883
10,TAAGCCAAGGAATCTTGTCAAA,-1.39
11,TTCTGGGCAAGGAAGAACGTTG,-0.752
12,TATAACTCATACAATTCTCAAA,-1.37

# Target: C1orf106
# Assay: as above
# Conditions: shRNA
row,Sequence,sensor-assay potency score (higher = more potent)
1,TTGAGCTCCTCGGACACGGCGG,-0.833
2,TCTAGCAAGACAATACACCACC,-0.714
3,TATATAAGGAGATAGAGGCTGT,0.0357
